# Measured values as given in PubChem BioAssay (NCATS).
# Inconclusive results are not listed. A call without a number means that no potency is given here. A number with no mark means an inactive call. The source made the active and inactive calls. Calls come from the whole dose curve; as a rule, active = well fitted curve in the direction sought with a large enough effect; inconclusive = small, poorly fitted or top-dose-only effect, or another doubt; inactive = no such curve, though single readings can be large; an effect the other way counts as inactive or inconclusive.
# Experiments:
# [1] = test system: Zika virus NS2B-NS3 protease; test: Primary screen GU AMC qHTS for Zika virus inhibitors (AID 1347154); note: nearly all actives have a fitted effect of over 70% in size; note: potency is the fitted concentration of half-maximal effect
# How it was run: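 Fluorogenic AMC-substrate cleavage by noncovalent NS2B-NS3 protease complex (25 nM, pH 8.0 Tris buffer with Tween 20) followed for 15 minutes at room temperature (~20% conversion). Percent inhibition from ex340/em450 signal change, fitted by 4-parameter Hill equation.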
# [2] = test system: Zika virus NS2B-NS3 protease (unlinked complex); test: Primary screen GU Rhodamine qHTS for Zika virus inhibitors: Unlinked NS2B-NS3 protease assay (AID 1347159); note: nearly all actives have a fitted effect of over 60% in size
# How it was run: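 Unlinked NS2B/NS3, 25 nM; Rhod110 peptide, 1.5 microM; compounds, up to 114 microM. Reaction run 15 min at RT in 10 mM Tris-HCl pH 8.0, 0.01% Tween 20; kinetic fluorescence change fitted with a 4-parameter Hill model.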
# [3] = test system: Zika virus NS2B-NS3 protease (linked construct); test: Primary screen NINDS Rhodamine qHTS for Zika virus inhibitors (AID 1347160); note: nearly all actives have a fitted effect of over 55% in size
# How it was run: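 Single-chain NS2B-NS3 protease, 25 nM, pH 8.0; compounds preincubated 15 min. Activity: Rhodamine110 release from 1.5 microM substrate over 15 min, room temperature, data fitted to 4-parameter Hill.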
# [4] = qHTS to identify inhibitors of the type 1 interferon - major histocompatibility complex class I in skeletal muscle: primary screen against the NCATS Mechanism Interrogation Plate v5.0 (MIPE) Libary (AID 1347411); note: nearly all actives have a fitted effect of over 65% in size; note: potency is the fitted concentration of half-maximal effect
# How it was run: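 HLA-B HiBit myoblasts, dexamethasone-free medium + 4 ng/ml IFN-b, 24 h compound, 11-pt 1:3 from 46 uM final. Readout: Nano-Glo HiBiT lytic luminescence after 10 min lysis, RT.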
# [5] = target: Protein phosphatase 1D (Homo sapiens) (UniProt O15297); test: RapidFire Mass Spectrometry qHTS Assay for Modulators of WT P53-Induced Phosphatase 1 (WIP1) (AID 1347424);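 note: amount of dephosphorylated VEPPL-S-QETFS peptide product formed by WIP1; series mostly up to about 63 µM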
# Protein phosphatase 1D (Homo sapiens), sequence (O15297 whole entry, looked up): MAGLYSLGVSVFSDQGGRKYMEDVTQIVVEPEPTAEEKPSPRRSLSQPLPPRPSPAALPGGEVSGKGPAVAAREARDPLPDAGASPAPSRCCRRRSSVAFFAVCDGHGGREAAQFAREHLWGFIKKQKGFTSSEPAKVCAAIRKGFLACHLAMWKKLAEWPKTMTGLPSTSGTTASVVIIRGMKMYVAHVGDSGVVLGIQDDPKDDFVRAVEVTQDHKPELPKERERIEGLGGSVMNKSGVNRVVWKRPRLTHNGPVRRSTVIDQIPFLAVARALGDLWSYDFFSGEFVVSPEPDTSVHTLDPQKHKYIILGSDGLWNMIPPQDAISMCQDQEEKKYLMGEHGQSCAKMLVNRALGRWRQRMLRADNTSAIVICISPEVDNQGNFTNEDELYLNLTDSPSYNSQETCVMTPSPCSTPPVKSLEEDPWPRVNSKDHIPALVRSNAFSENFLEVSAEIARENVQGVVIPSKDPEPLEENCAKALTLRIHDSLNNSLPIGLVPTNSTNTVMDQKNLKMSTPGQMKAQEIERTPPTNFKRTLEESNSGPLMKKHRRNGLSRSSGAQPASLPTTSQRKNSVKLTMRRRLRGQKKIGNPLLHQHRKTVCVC
# How it was run: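 RapidFire mass spectrometry measured dephosphorylated peptide after 5 min room-temperature reaction of 2 uM VEPPL-pS-QETFS with 10 nM WIP1 (50 mM Tris-HCl pH 7.5, 30 mM MgCl2, 0.1 mM EGTA, BSA), following 1 hr compound preincubation; 1 uM isotope-labelled product standard.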
# [6] = target: Protein phosphatase 1D (Homo sapiens) (UniProt O15297); test: Rhodamine-PBP qHTS Assay for Modulators of WT P53-Induced Phosphatase 1 (WIP1) (AID 1347425)
# How it was run: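 Steps: enzyme with Rh-PBP sensor and compounds, room-temperature incubation of 1 hr, baseline read, addition of VEPPL-pS-QETFS (10 uM final), kinetic fluorescence reads at 525/598 nm. Activity equals final minus baseline signal.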
# [7] = Primary qHTS for inhibitors of La Crosse Virus (LACV) - induced cell death in SH-SY5Y cells (AID 1508616);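 note: top concentration of the series differs between compounds; higher means more rescue of cells from virus-induced death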
# How it was run: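 Cytopathicity rescue screen: compounds pinned onto SH-SY5Y cells, which are then infected with LACV (MOI 0.01) and held 6 days at 37C. Percent activity is scaled between infected DMSO control and uninfected DMSO control.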
smiles,measurement,setting,value
CC1(C)CC(=O)c2c(C(F)(F)F)nn(-c3ccc(C(N)=O)c(NC4CCC(O)CC4)c3)c2C1 (stereo not given),Potency,[1],inactive
same,Potency,[2],inactive
same,Potency,[3],inactive
CC1CCN(c2cc(N3CCN(C)CC3)ccc2NC(=O)c2cc(C#N)c[nH]2)CC1,Potency,[1],inactive
same,Potency,[2],inactive
same,Potency,[3],inactive
C=CC(=O)Nc1cccc(Sc2nc(Nc3ccc(N4CCN(C)CC4)cc3)ncc2Cl)c1,Potency,[1],inactive
same,Potency,[2],inactive
same,Potency,[4],13.1 µM (active)
COc1ccc(CCC(=O)Nc2nc3ccc(Cl)cc3s2)cc1OC,Potency,[1],inactive
same,Potency,[2],inactive
same,Potency,[4],inactive
c1ccc(-c2oc3ncnc(NC[C@@H]4CCCO4)c3c2-c2ccccc2)cc1,Potency,[1],30.4 µM (active)
same,Potency,[2],inactive
same,Potency,[3],inactive
same,Potency,[4],inactive
CC(=O)Nc1cccc(-n2c(=O)n(C3CC3)c(=O)c3c(Nc4ccc(I)cc4F)n(C)c(=O)c(C)c32)c1,Potency,[1],inactive
same,Potency,[2],inactive
same,Potency,[3],inactive
same,Potency,[4],inactive
CN1CCc2c(n(Cc3ccc(C(=O)NO)cc3)c3ccccc23)C1,Potency,[1],inactive
same,Potency,[2],inactive
same,Potency,[3],inactive
NC(=O)c1ccc(N(C(N)=O)c2c(F)cccc2F)nc1-c1ccc(F)cc1F,Potency,[1],inactive
same,Potency,[2],inactive
same,Potency,[3],inactive
same,Potency,[4],inactive
CN1CCC(COc2cnc(-c3cccc(Cn4nc(-c5cccc(C#N)c5)ccc4=O)c3)nc2)CC1,Potency,[1],inactive
same,Potency,[2],inactive
same,Potency,[3],inactive
same,Potency,[4],inactive
Nc1[nH]nc2nnc(-c3c(-c4ccccc4)nn4ccccc34)cc12,Potency,[1],inactive
same,Potency,[2],inactive
same,Potency,[3],inactive
same,Potency,[4],inactive
CC1(COc2ccc3c(c2)ncn3-c2ccc3cccc(N4CCC(N)CC4)c3n2)COC1,Potency,[1],inactive
same,Potency,[2],inactive
same,Potency,[3],inactive
same,Potency,[4],5.23 µM (active)
Cc1cnc(-c2cc(N3CCN(C(=O)CCS(C)(=O)=O)CC3)ncc2Cl)c(C)c1,Potency,[1],inactive
same,Potency,[2],inactive
same,Potency,[3],inactive
same,Potency,[4],inactive
O=C(CCCN1CCN(c2ccc(F)cc2)CC1)NC1c2ccccc2CSc2ccccc21 (stereo not given),Potency,[1],inactive
same,Potency,[2],inactive
same,Potency,[3],inactive
same,Potency,[5],inactive
same,outcome,[6],inactive
same,outcome,[7],inactive
Cc1cnc(CNC(=O)c2c(=O)c3ccc(N4CCCN(C)CC4)nc3n3c2sc2ccccc23)cn1,Potency,[1],inactive
same,"activity change, negative = inhibition",[2],5.25% [at 19.1 µM]
same,"activity change, negative = inhibition",[4],-4.9% [at 8.44 µM]
Cc1c(C(=O)Nc2ccc(N3C[C@@H](C)O[C@@H](C)C3)nc2)cccc1-c1ccc(OC(F)(F)F)cc1,Potency,[1],inactive
same,Potency,[2],inactive
same,Potency,[4],inactive
